# Source: ChEMBL document CHEMBL3988442, “University of Dundee, Small-Polar-MMV Screening Library” (2021)
# Screen size: about 48,000 compounds; about 13,000 (27%) showed an effect of 50% or more. This is one part of the list.
# System: Wolbachia pipientis
# Assay: Anti-Wolbachia Cell-Based Screen
# Format: functional
# Design: scale not given: in the data most compounds retested in dose-response had high values
# Conditions: 5 µM
row,SMILES,Percent Effect [%]
1,Cc1cc(NC(=O)Cn2cc(C#N)c(=O)c3cc(Br)ccc32)no1,-1.057
2,CCOc1cccc2c1OCC(C(=O)NS(=O)(=O)c1c(C)noc1C)=C2,100.1
3,Cn1cc(Cl)cc1C(=O)N1CCCN(Cc2cccs2)CC1,6.765
4,Cc1cc(C(=O)N2C[C@@H]3CN(S(C)(=O)=O)CCO[C@@H]3C2)c(C)o1,-7.965
5,CN(C)C(=O)CN1C[C@H]2CCN(c3ncccn3)CC[C@H]2S1(=O)=O.O=C(O)C(F)(F)F,-3.991
6,Cc1cnn(CC2CN(CCS(=O)(=O)C(F)(F)F)CCO2)c1 (stereo not drawn),-38.13
7,CCn1ccnc1C1CCCN(C(=O)c2sc(C)nc2C)C1 (stereo not drawn),-9.404
8,O=C(N1CCCC1)N1CCO[C@H]2[C@@H](OCc3cccnc3)CC[C@@H]21.O=C(O)C(F)(F)F,-4.224
9,Cn1cc(Nc2cccc(C(=O)N(CC(N)=O)C3CCCC3)c2)cn1,6.719
10,Cn1nc(C2CC2)c2c1NC(=O)CC2c1ccc(CN2CCCCC2)s1 (stereo not drawn),-3.758
11,CC(=O)N1CCCC(C(=O)NCCc2nc(Cc3ccccc3)no2)C1 (stereo not drawn),-1.107
12,Cc1ncc2c(n1)CN(CC(=O)Nc1cc(C)on1)CC2,138
13,CCCNC(=O)COc1cccc(-c2nc(C(C)C)no2)c1,120.4
14,CC(=O)N1C[C@@H](c2ccsc2)[C@@H]2CN(Cc3ccccc3Cl)CC[C@@H]21,132.7
15,Cc1cc2[nH]c(=O)c(=O)[nH]c2cc1S(=O)(=O)NC1CCC(C)CC1 (stereo not drawn),107.5
16,O=C(c1cccc2c1OCCO2)N1CCCC(n2cccn2)C1 (stereo not drawn),108.1
17,Cc1cccn2c(CNC(C)CO)cnc12 (stereo not drawn),5.706
18,CC[C@@]1(O)CCN(C(=O)CCSCc2ccc(F)cc2)C[C@H]1O,8.229
19,O=C(c1cn(CC(=O)N2CCCC2)c2ccccc12)C1CC1,-23.59
20,O=S(=O)(NCC(O)c1cccs1)c1ccccc1Cl (stereo not drawn),2.157
21,Cc1noc(C)c1CN1CCc2ncc(CN(C)C)n2CC1.O=C(O)C(F)(F)F.O=C(O)C(F)(F)F,-8.609
22,Cn1cc(S(=O)(=O)N2CCCC2CC(=O)c2cccs2)cn1 (stereo not drawn),-23.33

row,SMILES,Percent Effect [%]
1,Cc1ccc(CNC(=O)NC(C)Cn2cccn2)cn1 (stereo not drawn),102.7
2,Cc1cccc(CN2CC3(CCN(Cc4ccoc4)CC3)OCC2=O)n1.O=C(O)C(F)(F)F.O=C(O)C(F)(F)F,122.8
3,Cc1nccn1CCN(C)c1nc(-c2cccnc2)nc2c1CCNC2,2.372
4,CS(=O)(=O)NC1CCN(Cc2ccc(OCc3ccccn3)cc2)CC1,-10.21
5,CC(C)c1nc2c(n1C)CCN(Cc1nc(-c3ccsc3)no1)C2,5.269
6,CSC1(CNC(=O)NC(C)c2ccc(F)c(F)c2)CCOCC1 (stereo not drawn),-14.87
7,Cc1noc([C@@H]2C[C@H](NC(=O)Nc3cccc(F)c3)CN2C)n1,-4.092
8,CCCSCC(=O)N1CCCC(CO)(CCC)C1 (stereo not drawn),120.7
9,CCOCCCNC(=O)CCCC(=O)n1nc(C)c2ccccc21,114.3
10,c1ccc(CN2CCOC3(CCCN(c4nccs4)C3)C2)cc1 (stereo not drawn),-0.1767
11,Cc1cc(C)n(CC(=O)N2CCC(c3nc(C)no3)CC2)n1,-3.198
12,Cc1nnc(C(C)N2CCCN(Cc3noc(C4CC4)n3)CC2)o1 (stereo not drawn),5.084
13,CNC(=O)CN1CC[C@H]2CN(C(=O)c3ccccc3F)C[C@H]2C1.O=C(O)C(F)(F)F,86.74
14,CN(C(=O)CCc1cccs1)C1CCCN(C2Cc3ccccc3C2)C1 (stereo not drawn),-51.14
15,CCC(C)(NCC(=O)OC)c1nccs1 (stereo not drawn),-7.626
16,CSc1ncccc1C(=O)NC(C)c1cccc(N2CCOC2=O)c1 (stereo not drawn),5.443
17,CC(C)Oc1cc(N2CCC3(CC2)[C@H](O)C[C@@H]3O)nc(N)n1,12.72
18,CCc1n[nH]c(C2CN(C(=O)c3cnc(C)cn3)CCO2)n1 (stereo not drawn),99.84
19,CNC(=O)c1nnn(-c2ccccc2F)c1-c1ccccn1,-7.96
20,O=C(c1ccc(OCC2CC2)nc1)N1CCCC(n2cncn2)C1 (stereo not drawn),-8.592
21,CC(C)(C)OC(=O)N[C@H]1CCN(C(=O)c2cc(Cl)c[nH]2)C1,-15.92
22,Cc1nc(C2CCCN(C(=O)C(C)(C)n3cc(Cl)cn3)C2)no1 (stereo not drawn),-4.996

row,SMILES,Percent Effect [%]
1,CN(Cc1cn2c(n1)CN(Cc1nccs1)CC2)Cc1ccco1.O=C(O)C(F)(F)F.O=C(O)C(F)(F)F,-16.64
2,COc1ccc(C(C)N2CCN(Cc3nccn3C)CC2)cc1Cl (stereo not drawn),-0.7599
3,Cc1cc(S(=O)(=O)Nc2cccc(I)c2)sc1C(=O)O,5.422
4,O=C(CC1CCCC1)NCCn1nc2ccccn2c1=O,2.754
5,COc1cccn(CC(=O)N(C)Cc2ccoc2)c1=O,-6.863
6,CCOC(=O)C1CC2(CCCC2)N2CCC(=O)N12 (stereo not drawn),94.86
7,CN1CCCCC1Cc1nc(Cc2cccc(F)c2)no1 (stereo not drawn),9.056
8,Cc1ncccc1C(=O)Nc1cccc(Cn2ccccc2=O)c1,100.7
9,Cc1nc(N2CCC3(CCCN(C(C)C)C3=O)C2)c2sccc2n1 (stereo not drawn),-8.987
10,CCN(CC)c1ncc2c(c1C(=O)O)CCN(C1CCOC1)C2.O=C(O)C(F)(F)F (stereo not drawn),12.85
11,CS(=O)(=O)NC1CCN(C(=O)c2ccc3ccccc3c2)C1 (stereo not drawn),-0.4422
12,COC(=O)C1CCCN1C(=O)c1ccc(Br)cc1F (stereo not drawn),19.55
13,O=C(CCc1ccccc1F)N1CCC(Nc2cccnn2)CC1,101.4
14,CN(C)CCN1CC(C(=O)N2CCC(c3nccn3C)CC2)CC1=O (stereo not drawn),2.201
15,O=C(NCCN1CCCC1)Nc1cc(C(=O)N2CCOCC2)ccc1Cl,-2.741
16,Cc1cccc(N2CCOCC3(C2)CN(c2cncnc2)C(=O)CO3)n1 (stereo not drawn),105.8
17,COc1ccnc(N2CCN(C(=O)c3csc(C)n3)CC2)n1,-2.798
18,OC(CN1CCN(CC2CCCCC2)CC1)c1ccccc1 (stereo not drawn),21.16
19,O=C(CCOc1ccccc1F)N1CCCCC1Cn1cccn1 (stereo not drawn),114.4
20,COc1cc(N2CCCC(c3nccn3Cc3cscn3)C2)nc(N)n1 (stereo not drawn),2.098
21,CC(C)COC[C@H]1CC[C@H]2[C@H](CCN2C(=O)c2ccncc2F)O1.O=C(O)C(F)(F)F,108.1
22,CN(Cc1noc2c1CCCC2)C(=O)C1Cc2ccccc2CN1C (stereo not drawn),9.151

row,SMILES,Percent Effect [%]
1,CC(C(=O)N1CCCC1)N1CCC(c2nccn2CC2CCC2)CC1 (stereo not drawn),-1.675
2,Cc1cc(NC(=O)NCc2ccccn2)n(C)n1,11.39
3,COc1cccnc1NC(=O)COC1CCCC1,13.24
4,Cc1nn(CN(Cc2ccsc2)C2CC2)c(=O)c2noc(C)c12,0.1409
5,Cc1nc(N2CCN3CCCCC3C2)nc2cc(S(C)(=O)=O)ccc12 (stereo not drawn),-5.317
6,Cc1cc(CNCC2Cn3nnc(C)c3CO2)oc1C.O=C(O)C(F)(F)F (stereo not drawn),-14.18
7,Cn1cccc1C(=O)N1C[C@H](OCC2CCOCC2)[C@H]2COC[C@H]21,-0.3996
8,CC(=O)N1N=C(c2cccs2)OC1C(=O)NCc1ccc(C)o1 (stereo not drawn),124.5
9,CN1[C@H](CN2CCCC2)C[C@@H]2CN(C(=O)c3cnccn3)CC[C@@H]21,120.7
10,CN(C(=O)CNC(=O)CC(C)(C)C)C1CCN(c2ccccn2)CC1,12.99
11,CCCSCC(=O)N1CCN(c2ccc(OC)cc2)CC1C (stereo not drawn),15.77
12,CC(C)N1CCC2(CC1)CC(NS(C)(=O)=O)c1ccccc1O2.O=C(O)C(F)(F)F (stereo not drawn),107.1
13,Cc1nc(C)n(C2CCCN(C(=O)c3cccc4cn[nH]c34)C2)n1 (stereo not drawn),1.609
14,CN1CCCC(N(C)C(=O)c2ccc(NC(=O)c3cc[nH]n3)cc2)C1 (stereo not drawn),-7.369
15,Cc1cccc(-c2ccc(C(=O)NCCN(C)C3CC3)c(=O)[nH]2)c1,-2.901
16,O=C(NC1CC(=O)N(C2CC2)C1)c1ccc(Cl)s1 (stereo not drawn),-7.498
17,CS(=O)(=O)NCC(=O)NC1CCc2nccn2C1 (stereo not drawn),17.97
18,CC(C)NC(=O)N1CCC2(CC1)Cc1ccccc1CN(C)C2=O,105
19,O=C(CN1CCC(Nc2ncccn2)CC1)Nc1ccccc1,-0.5486
20,CC(=O)N(Cc1ncc(C)o1)C1CCN(Cc2sc(C)nc2C)C1 (stereo not drawn),115.4
21,O=C(CCCc1ccccn1)N1CCC(n2cccc2)CC1,17.05
22,Cc1ccc(CN(CCN(C)C)Cc2ncc[nH]2)s1,-6.049

row,SMILES,Percent Effect [%]
1,CC(C)(C)NC(=O)c1cnc(C(C)(C)C)s1,6.371
2,O=C1N(c2ccc(Cl)cc2)Cc2nc(=O)[nH]n21,-10.7
3,CCCC(C)(C)NC(=O)c1cnc(C)s1,-0.6309
4,COCC1CN(CCOc2ccc(Cl)cc2)Cc2c1cnn2C.O=C(O)C(F)(F)F.O=C(O)C(F)(F)F (stereo not drawn),128.1
5,O=C(c1ccc(-n2cnnc2)cc1)N1CCCC(n2ccnc2)C1 (stereo not drawn),107.8
6,CCCC1(CO)CCCN(C(=O)CNC(N)=O)C1 (stereo not drawn),100.2
7,COCCOc1ccc(NC(=O)C2CC(=O)N(C)C2)cn1 (stereo not drawn),-11.2
8,O=C(COc1ccccc1N1CCCC1)N1CCN[C@H]2CS(=O)(=O)C[C@H]21,-3.795
9,CS(=O)(=O)NCCCNCc1cc(F)ccc1Br,85.45
10,Cc1ccc2cc(CNCCCN3CCOCC3)c(=O)[nH]c2c1,-6.489
11,CC(C)c1nc(C(=O)N2CCc3ccccc3C2C(=O)O)cs1 (stereo not drawn),-0.5058
12,COc1ccccc1C(NC(=O)NC1CC1)c1noc(C)n1 (stereo not drawn),-18.96
13,COc1ccc(F)cc1C(C)NC(=O)Nc1nncs1 (stereo not drawn),5.791
14,Cc1cccc(CN2Cc3ncn(C)c3C(COCC(=O)N(C)C)C2)n1.O=C(O)C(F)(F)F.O=C(O)C(F)(F)F.O=C(O)C(F)(F)F (stereo not drawn),115.6
15,COc1cc2c(c(OC)c1OC)CCN(CCn1cncn1)CC2,66.41
16,CN(CCCc1cc(-c2cccc(F)c2)n[nH]1)C(=O)CCn1cncn1,11.69
17,COCC(=O)N1CC[C@@H](O)[C@@H]1Cc1ccccc1,-9.68
18,CCc1cc(CN(C)Cc2nc(-c3ccc(OC)cc3F)oc2C)on1,-9.467
19,Cl.Cl.O=C(NCc1cncc2c1CCN(CC1CCOC1)C2)c1ccno1 (stereo not drawn),2.196
20,Cc1nc(Cc2ccccc2)nc2sc(C(=O)O)c(C)c12,95.86
